Test [1] is described as follows: Quantitative High-Throughput drug screen in 47 multiple myeloma cell lines against the NCATS MIPE library collection: UTMC2_PLB cell viability assay (AID 1919868). Note: nearly all actives have a fitted effect of over 55% in size. As to conditions: CellTiter-Glo ATP luminescence, 48 h; viability (% of DMSO control): at 45.8 µM (top of the series). The procedure, abridged: (§1)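 500 cells/well per myeloma line exposed to pinned MIPE 4.0 compounds for 48 h at 37 °C, 5% CO2. Viability read as ATP by CellTiter-Glo luminescence, normalised to DMSO-only (100%) and media-only (0%) wells.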
A general note: Cellular ATP, detected with luciferase, serves as a proxy for viable cell number.

A short description of test [2]: Quantitative High-Throughput drug screen in 47 multiple myeloma cell lines against the NCATS MIPE library collection: PE2_PLB cell viability assay (AID 1919869). Note: nearly all actives have a fitted effect of over 35% in size. The method, boiled down:
as §1

Test [3] can be described thus: Quantitative High-Throughput drug screen in 47 multiple myeloma cell lines against the NCATS MIPE library collection: PCM6_Riken cell viability assay (AID 1919870). Note: nearly all actives have a fitted effect of over 30% in size. The method, boiled down:
as §1

The nature of test [4]: Quantitative High-Throughput drug screen in 47 multiple myeloma cell lines against the NCATS MIPE library collection: RPMI8226_ATCC cell viability assay (AID 1919871). Note: nearly all actives have a fitted effect of over 30% in size. The procedure, abridged: as §1
Test [5] can be described thus: Quantitative High-Throughput drug screen in 47 multiple myeloma cell lines against the NCATS MIPE library collection: OPM2_DSMZ cell viability assay (AID 1919872). Note: nearly all actives have a fitted effect of over 30% in size. The method, boiled down: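 CellTiter-Glo ATP luminescence gave viability after 48 h compound treatment at 37C of 500 multiple myeloma cells per well. Normalisation used DMSO-only wells as 100% and media-only wells as 0% viability; primary qHTS of approved and investigational drugs.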

A short description of test [6]: Quantitative High-Throughput drug screen in 47 multiple myeloma cell lines against the NCATS MIPE library collection: KMS11_JCRBsus cell viability assay (AID 1919873). Note: nearly all actives have a fitted effect of over 50% in size. The method, boiled down: as §1
Test [7] can be described thus: Quantitative High-Throughput drug screen in 47 multiple myeloma cell lines against the NCATS MIPE library collection: KMS28BM_JCRB cell viability assay (AID 1919874). Note: nearly all actives have a fitted effect of over 35% in size. The method, boiled down:
as §1

Results filed as inconclusive are left out. Active and inactive are the calls of the source. Calls come from the whole dose curve; as a rule, active = well fitted cell-killing curve with a large enough effect; inconclusive = small, poorly fitted or top-dose-only effect, or effect the other way; inactive = no such curve, though single readings can be large or run the other way.

We go through 38 compounds from PubChem BioAssay (NCATS).
Potency is the fitted concentration of half-maximal effect.

Take `CCC(C(=O)O)C1CCC(C)C(C(C)C(O)C(C)C(=O)C(CC)C2OC3(C=CC(O)[C@@]4(CC[C@](C)(C5CC[C@@](O)(CC)C(C)O5)O4)O3)C(C)CC2C)O1` (some centres undefined): the Potency in test [1] is 1320 nM (active); in test [2], 2640 nM (active); in test [3], 4690 nM (active); in test [4] it was 2350 nM (active); in test [5] it was 1870 nM (active); in test [6], 3720 nM (active). The Potency in test [7] was 6620 nM (active).
Consider `C[C@@H](Cc1cc2c(c(C(N)=O)c1)N(CCCO)CC2)NCCOc1ccccc1OCC(F)(F)F`, for which the Potency result in test [2], in test [3], in test [4] and in test [5] was “inactive” each time.
Regarding `COC(=O)C1C2CC3c4[nH]c5cc(OC)ccc5c4CCN3CC2CC(OC(=O)c2cc(OC)c(OC)c(OC)c2)C1OC` (centres undefined), the Potency in test [2] was 14800 nM (active); in test [3], 16600 nM (active); in test [4] it was 16600 nM (active); in test [6] it was 29600 nM (active); in test [7], 20900 nM (active). For the same compound, the Potency entry in test [5] was “inactive”.
On to `Cn1cnc2c(F)c(Nc3ccc(Br)cc3F)c(C(=O)NOCCO)cc21`, for which the Potency in test [2] was 74.3 nM (active). Besides, the Potency result in test [3], in test [4], in test [6] and in test [7] was “inactive” throughout.
In the case of `C[C@@H]1CC[C@@]2(OC1)OC1CC3C4CC=C5CC(O)CCC5(C)C4CCC3(C)C1[C@@H]2C` (some centres undefined), the Potency entry in test [2], in test [3], in test [4], in test [6] and in test [7] was “inactive” throughout.
For `NC(=O)c1ncn([C@@H]2O[C@H](CO)[C@@H](O)[C@@H]2O)c1O`, the Potency entry in test [1], in test [2], in test [3], in test [4], in test [5] and in test [7] was “inactive” throughout.
Regarding `N#Cc1cc(NC(=O)Nc2nnc(-c3ccncc3)s2)ccc1-c1cn[nH]c1`, the Potency result in test [2], in test [3], in test [4] and in test [7] was “inactive” in each case.
As for `CCCCCCCCCCCCCCCC(=O)OC[C@@H](NC(=O)C(Cl)Cl)[C@H](O)c1ccc([N+](=O)[O-])cc1`, the Potency result in test [2], in test [3], in test [5] and in test [6] was “inactive” each time.
On to `Cc1ccc([N+](=O)[O-])cc1S(=O)(=O)N(C)N=Cc1cnc2ccc(Br)cn12`, for which the Potency in test [2] is 7.4 nM (active); in test [4], 46.9 nM (active); in test [5] it was 59 nM (active); in test [6], 6.6 nM (active); in test [7], 23.5 nM (active).
As to `CN(N=O)C(=O)N[C@H]1C(O)OC(CO)[C@@H](O)[C@H]1O` (some centres undefined), the Potency entry in test [2], in test [3], in test [4] and in test [7] was “inactive” throughout.
`Cc1cc(C(=O)NOCCO)c(Nc2ccc(I)cc2F)n(C)c1=O`: the Potency result in test [3], in test [4], in test [6] and in test [7] was “inactive” throughout.
As for `NC1=N[C@H]2[C@H](CS[C@H]2CCCCC(=O)O)N1`, the Potency result in test [1], in test [2], in test [3], in test [5] and in test [6] was “inactive” each time.
For the compound `OCCN1C[C@H](O)[C@@H](O)[C@H](O)[C@@H]1CO`, the Potency result in test [1], in test [2], in test [5] and in test [6] was “inactive” in each case.
Consider `C#Cc1cccc(Nc2ncnc3cc(OCCOC)c(OCCO)cc23)c1`, for which the results for the Potency in test [2], in test [6] and in test [7] were 1050 nM (active), 8330 nM (active) and 8330 nM (active), respectively.
Consider `C#C[C@]1(O)CC[C@@H]2[C@@H]3CCC4=CC(=O)CC[C@@H]4[C@H]3CC[C@@]21CC`, for which the Potency result in test [1], in test [2], in test [3], in test [5] and in test [7] was “inactive” in each case.
As for `CNC(=O)Nc1ccc(-c2nc(N3CC4CCC(C3)O4)c3cnn(C4CCC5(CC4)OCCO5)c3n2)cc1`, the Potency in test [3] was 66.2 nM (active); in test [7], 7.4 nM (active).
On to `CCCc1nc(C(C)(C)O)c(C(=O)O)n1Cc1ccc(-c2ccccc2-c2nn[nH]n2)cc1`, for which the Potency result in test [2], in test [3], in test [4], in test [5] and in test [7] was “inactive” in each case.
As to `C[C@](Cc1c[nH]c2ccccc12)(NC(=O)OC1C2CC3CC(C2)CC1C3)C(=O)NC[C@H](NC(=O)CCC(=O)O)c1ccccc1` (some centres undefined), the Potency result in test [2], in test [4], in test [5], in test [6] and in test [7] was “inactive” throughout.
Regarding `CC(=O)O[C@H]1C[C@@H]2CC[C@H]3[C@H]4C[C@H]([N+]5(C)CCCCC5)[C@@H](OC(C)=O)[C@@]4(C)CC[C@@H]3[C@@]2(C)C[C@H]1N1CCCCC1`, the Potency entry in test [1], in test [2], in test [3], in test [4], in test [6] and in test [7] was “inactive” in each case.
As to `Cn1cc(-c2ccc3ncc(Cc4ccc5ncccc5c4)n3n2)cn1`, the Potency in test [3] is 13200 nM (active). Further, the Potency entry in test [4], in test [5] and in test [7] was “inactive” in each case.
On to `CC(N[C@H]1CCCC[C@H]1NC(=O)c1ccc(Cl)cc1)c1cccc2ccccc12` (some centres undefined), for which the Potency result in test [4] and in test [5] was “inactive” throughout. Also, the Potency in test [7] was 18700 nM (active).
For `CC[C@]12C=CCN3CC[C@@]4(c5cc([C@@]6(C(=O)OC)C[C@H]7C[C@@H](C(C)(F)F)CN(Cc8c6[nH]c6ccccc86)C7)c(OC)cc5N(C)[C@H]4[C@@](O)(C(=O)OC)[C@H]1OC(C)=O)[C@@H]32`, the Potency was 1 nM (active) in test [1]; 10.5 nM (active) in test [3]; 166 nM (active) in test [4]; 11.8 nM (active) in test [5]; 2.6 nM (active) in test [6].
For `C=C[C@@H]1CN2CCC1C[C@H]2[C@H](O)c1ccnc2ccc(OC)cc12` (some centres undefined), the Potency entry in test [4], in test [5] and in test [7] was “inactive” each time.
With `COc1ccc(C=Cc2cc(OC)c(OC)c(OC)c2)cc1NC(=O)[C@H](N)CO`, the Potency in test [1] is 1 nM (active); in test [3], 4.2 nM (active); in test [4] it was 26.4 nM (active); in test [7], 11.8 nM (active).
As for `COc1ccc(C(C)=O)c(O)c1`, the Potency entry in test [2], in test [3], in test [4], in test [5] and in test [6] was “inactive” throughout.
Turning to `CC(C)OC(=O)[C@H](C)N[P@](=O)(OC[C@H]1O[C@@H](n2ccc(=O)[nH]c2=O)[C@](C)(F)[C@H]1O)Oc1ccccc1`, the Potency entry in test [3], in test [4], in test [5], in test [6] and in test [7] was “inactive” in each case.
In the case of `O=C(O)[C@H](CC(=O)N1C[C@@H]2CCCC[C@H]2C1)Cc1ccccc1`, the Potency result in test [1], in test [2], in test [3], in test [5], in test [6] and in test [7] was “inactive” throughout.
In the case of `OC[C@H]1OC(O)C[C@@H](O)[C@H]1O` (some centres undefined), the Potency entry in test [1], in test [2], in test [3], in test [4], in test [5] and in test [7] was “inactive” throughout.
Turning to `O=C1NC(O)CCN1[C@@H]1O[C@H](CO)[C@H](O)[C@H]1O` (some centres undefined), the Potency entry in test [2], in test [5], in test [6] and in test [7] was “inactive” each time.
For `Oc1ccc([C@@H]2Oc3ccc(O)cc3[C@@H]3CCC[C@@H]32)cc1`, the Potency is 33200 nM (active) in test [5], 7430 nM (active) in test [6] and 14800 nM (active) in test [7].
In the case of `Cc1nc(NC(=O)N2CCC[C@@H]2C(N)=O)sc1-c1ccnc(C(C)(C)C(F)(F)F)c1`, the Potency in test [2] was 4690 nM (active); in test [4] it was 3320 nM (active); in test [5] it was 20900 nM (active); in test [6], 166 nM (active); in test [7] it was 1180 nM (active). Besides, the Potency result in test [3] is “inactive”.
For the compound `CC(C)c1cc(C(C)C)c(CC(=O)NS(=O)(=O)Oc2c(C(C)C)cccc2C(C)C)c(C(C)C)c1`, the Potency in test [1] is 10500 nM (active); in test [2], 5900 nM (active); in test [5], 23500 nM (active). In test [7], the Potency entry is “inactive”.
As for `O=S(=O)(O)CCSSCCS(=O)(=O)O`, the Potency entry in test [1], in test [3], in test [5] and in test [7] was “inactive” throughout.
Take `NC(=O)c1ncn([C@@H]2O[C@H](CO)[C@@H](O)[C@@H]2O)c1N`: the Potency entry in test [2], in test [3], in test [4], in test [5] and in test [7] was “inactive” in each case.
With `CON=C(C(=O)N[C@@H]1C(=O)N2C(C(=O)O)=C(Cn3ccc(=N)n3CCO)CS[C@H]12)c1csc(N)n1`, the Potency result in test [2], in test [3], in test [4], in test [5], in test [6] and in test [7] was “inactive” throughout.
Take `N#CC(=Cc1ccc(O)c(O)c1)C(=O)NCc1ccccc1`: the Potency in test [2] was 14800 nM (active); in test [3] it was 10500 nM (active). In addition, in test [5], the Potency entry is “inactive”.
For `Nc1cccc2c1C(=O)N(C1CCC(=O)NC1=O)C2=O` (centres undefined), the Potency result in test [1], in test [2] and in test [3] was “inactive” throughout. Further, in test [5], the Potency is 1.2 nM (active).
In the case of `C[C@@H](NCc1cc2ccccc2[nH]1)c1cccc2ccccc12`, the Potency entry in test [3], in test [4], in test [5], in test [6] and in test [7] was “inactive” each time.
